In the library only some 10% were active in any assay of this set; here they are far more common.
GLS inh – blocks human kidney-isoform glutaminase activity; Potency, µM (titrated, usually from 45.5 µM), without a hit: at the top dose activity change, negative = inhibition, actives largely listed as inhibitors; 410,000 tested, 0.21% active; GLS enzymatic activity, qHTS titration; also: % is scaled to controls: 0 for no effect and ±100 for the full control effect
Target sequence (O94925 whole entry, looked up, canonical isoform): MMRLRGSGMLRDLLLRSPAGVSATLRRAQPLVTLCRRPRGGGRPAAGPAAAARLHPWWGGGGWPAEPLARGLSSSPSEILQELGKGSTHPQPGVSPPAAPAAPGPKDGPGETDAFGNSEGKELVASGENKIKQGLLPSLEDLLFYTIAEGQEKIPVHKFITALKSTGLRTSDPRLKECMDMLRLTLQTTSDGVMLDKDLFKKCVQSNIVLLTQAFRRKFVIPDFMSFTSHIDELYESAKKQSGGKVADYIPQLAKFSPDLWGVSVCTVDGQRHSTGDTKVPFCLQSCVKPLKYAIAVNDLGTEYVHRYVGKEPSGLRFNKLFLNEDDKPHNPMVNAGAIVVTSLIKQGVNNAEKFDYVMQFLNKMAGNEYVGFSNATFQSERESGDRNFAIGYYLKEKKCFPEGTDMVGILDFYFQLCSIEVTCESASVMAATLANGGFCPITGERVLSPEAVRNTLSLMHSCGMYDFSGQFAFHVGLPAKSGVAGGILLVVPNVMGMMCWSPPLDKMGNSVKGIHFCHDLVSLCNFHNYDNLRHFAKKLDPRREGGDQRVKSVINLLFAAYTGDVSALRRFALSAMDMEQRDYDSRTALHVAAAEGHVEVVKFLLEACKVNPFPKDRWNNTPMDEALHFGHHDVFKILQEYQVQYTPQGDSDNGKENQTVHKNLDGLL
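hKGA in 45 mM KH2PO4 (pH 8.2), 0.02% Tween-20 with compound, then 1mM L-Glutamine (stock as added) plus glutamate oxidase/HRP/Amplex red coupling mix. Fluorescence read initially and after 30 min at RT; signal change reflects glutamate formation.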
JMJD2A Tudor – blocks the human JMJD2A Tudor domain | AlphaScreen JMJD2A-Tudor / H3K4me3 peptide binding | Potency, µM (highest dose often 114 µM), without a hit: at the highest dose activity change, negative = inhibition, most hits filed as inhibitors | 390,000 tested, 4.4% active | AID 504339; also: % is scaled to controls: 0 for no effect and ±100 for the full control effect; nearly all actives have a fitted effect of over 50% in size
HP1b chromo inh – blocks HP1-beta chromodomain binding to methylated histone tails; 390,000 tested, 0.56% active; P83916; Potency, µM (titrated, usually from 114 µM), inactives show at the top dose activity change, negative = inhibition, actives largely listed as inhibitors; AlphaScreen HP1-beta / biotin-H3K9me3 peptide binding; also: nearly all actives have a fitted effect of over 70% in size
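AlphaScreen: HP1-beta (50 nM) preformed 30 min with biotin-H3(1-18)K9me3 peptide (50 nM) in PBS pH 7.4, 0.01% Tween-20. Compound added for 30 min at RT, then streptavidin donor/nickel chelate acceptor beads (10 ug/mL) for 30 min.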
BAZ2B inh – blocks human BAZ2B; Q9UIF8; AlphaScreen BAZ2B-H3K14Ac peptide displacement; Potency, µM (top dose mostly 114 µM), for the others: at the top dose activity change, negative = inhibition, usual class: inhibitors; 360,000 tested, 4.4% active; AID 504333; also: % is scaled to controls: 0 for no effect and ±100 for the full control effect; nearly all actives have a fitted effect of over 60% in size
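Protein-peptide AlphaScreen: BAZ2B 50 nM, b-H3K14Ac 50 nM, 1x PBS pH 7.4 + 0.01% Tween-20. Preincubation 30 min RT; cpd 30 min RT (top 110 uM); beads 20 min RT, light-protected.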
G9a inh – inhibitors of human histone lysine methyltransferase G9a; Potency, µM (series often up to 102 µM), inactives show at the highest dose activity, negative = inhibition, hits mostly inhibitors; G9a H3K9 monomethylation, AlphaScreen, 2 h; 350,000 tested, 8.8% active; AID 504332; also: % is scaled to controls: 0 for no effect and ±100 for the full control effect; nearly all actives have a fitted effect of over 75% in size
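AlphaScreen read-out: biotin-H3K9 peptide (500 nM) methylation by 20 nM enzyme with 20 uM SAM, 2 h at room temperature after 15 min compound preincubation; anti-monomethyl H3K9 antibody plus donor/acceptor beads, 10 min dark.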
L3MBTL1 block – blocks human L3MBTL1; Q9Y468; AlphaScreen L3MBTL1–H3K9me1 peptide binding; Potency, µM (top dose mostly 57.1 µM), for inactives: top-dose activity, negative = inhibition, most hits filed as inhibitors; 230,000 tested, 0.66% active; also: % is scaled to controls: 0 for no effect and ±100 for the full control effect; nearly all actives have a fitted effect of over 60% in size
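AlphaScreen proximity signal between nickel-chelate acceptor and streptavidin donor beads (final 10 ug/mL) reports binding of 50 nM L3MBTL1 to 75 nM biotin-H3 K9me1 peptide; complex incubated with compounds 30 min at room temperature; cefsulodin titration as control.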
The depositor's hits bear a star; u = inconclusive; x = not tested or not shown; ! = repeats disagree; [ ] = remark or other dose. Calls follow the shape of the dose curve; as a rule, active = well fitted curve in the direction sought with a large enough effect; inconclusive = small, poorly fitted or top-dose-only effect, or another doubt; inactive = no such curve, though single readings can be large; an effect the other way counts as inactive or inconclusive. Potency is read from the fitted curve at half-maximal effect.

SMILES | GLS inh | JMJD2A Tudor | HP1b chromo inh | BAZ2B inh | G9a inh | L3MBTL1 block
O=C(CSc1nnc(C2COc3ccccc3O2)o1)N1CCCC1 (configuration not stated) | 21% | -23% | u | -7% | 8.9µM* | x
Cc1nn(-c2ccccc2)c2c1CC(=O)Nc1ccccc1-2 | -11% | -14% | 32% | x | x | x
CCOC(=O)/C(N=Nc1ccc2c(c1)OCO2)=C(\C)O | u | 50µM* | -21% | u | u | x
COc1ccc(OC)c(C2C(C#N)=C(N)N(N(C)C)C3=C2C(=O)CCC3)c1 (configuration not stated) | 0% | -19% | 2% | -6% | -39% | x
CCC(CC)NC(=O)/C=C/c1ccccc1Cl | 17% | u | u | 13% | -7%[59 µM] | -2%
N#CC1=C(N)N2C(=C(C#N)C1c1ccccc1)Sc1ccccc12 (configuration not stated) | x | x | x | -1% | u | x
Cc1nc2sccn2c1-c1nc(-c2cc3ccccc3o2)cs1 | -3% | 25µM* | -12% | u | 0%[59 µM] | 9%
Cc1ccc2oc3c(c(=O)c2c1)C(c1ccc(F)cc1)N(Cc1ccc2c(c1)OCO2)C3=O (configuration not stated) | -4% | -4% | 26% | -3% | -23%[59 µM] | x
CCCCc1nnc(NC(=O)c2nc3nccc(C)n3n2)s1 | -4% | -6% | 25% | x | u | -14%
Cc1ccc(Cl)cc1N1CCN(Cc2nc3c(c(=O)[nH]c(=O)n3C)n2Cc2ccccc2F)CC1 | -8% | u | 19% | 4% | 40µM* | -9%
Cn1cccc1CC(=O)N/N=C/c1ccc([N+](=O)[O-])cc1 | 4% | u | u | u | 50µM* | -16%
O=S(=O)(c1ccc(Oc2ccc3c(c2)OCO3)c(S(=O)(=O)N2CCOCC2)c1)N1CCOCC1 | x | -30%[57.1 µM] | 7%[57 µM] | x | x | x
COC(=O)c1ccc(C2/C(=C(\O)c3ccc4c(c3)OCCO4)C(=O)C(=O)N2CCCN2CCOCC2)cc1 (configuration not stated) | -9% | -5% | 34% | -14% | u | x
Cc1ccc(-c2c(C3C4C=CCCC4(C)C(=O)N3Cc3ccccc3)ccc3ccccc23)cc1 (configuration not stated) | x | -35% | 6% | x | x | x
O=C(Nc1ccccc1OCc1cc(=O)n2ccccc2n1)c1ccccc1F | 1% | 8% | 32%[57 µM] | 11% | -5%[59 µM] | x
CCCCc1c(C)nc2ccc(C)cc2c1SCCC(=O)O | 0% | -15% | 38% | -16% | -5%[59 µM] | 12%
COc1cc(NC(=O)c2ccc3c(Cl)c4c(nc3c2)CCC4)cc(OC)c1OC | -15% | -21% | 18% | -3% | 28µM* | x
CCN(CC)Cc1cc(Nc2c3ccccc3nc3c4ccccc4n(C)c23)cc(CN(CC)CC)c1O | 23% | 45µM* | u | x | x | x
NC(=S)N/N=C1\CC(n2nnn(-c3cccc(Cl)c3)c2=S)C2COC1O2 (configuration not stated) | u | u | -21% | u | 40µM* | x
CCOC(=O)C1CCN(CC(O)COCc2ccc(Cl)cc2)CC1 (configuration not stated) | 8% | 11% | 33% | -5% | 22% | x
Cc1ccc(C(C)C)c(OCCNS(C)(=O)=O)c1 | 8% | -8% | 24% | 2% | 15%[59 µM] | x
Oc1ccc(N2CCN(Cc3cc4c(cc3Br)OCCO4)CC2)cc1 | 20% | 35µM* | u | 40µM* | 1.8µM* | x
CCc1ccccc1NC(=S)N1CCNC(=O)C1CC(=O)OC (configuration not stated) | 15% | 45µM* | -1% | -14% | -20% | -2%
CC(=O)c1ccc(NC(=O)c2ccc3nc(-c4ccco4)c(-c4ccco4)nc3c2)cc1 | 14µM* | 45µM* | 8.9µM* | 11µM* | 1.8µM* | x
COc1ccc(N2CCN(c3nc(NCCO)nc(N4CCOCC4)n3)CC2)cc1 | 53% | -31% | -16% | u | u | -3%
SMILES | GLS inh | JMJD2A Tudor | HP1b chromo inh | BAZ2B inh | G9a inh | L3MBTL1 block
COc1ccc(CNc2cc(C)ccc2C)c(OC)c1OC | 6% | -28% | 6% | -39% | u | -10%
Cc1ccc(Nc2ncc3c(n2)CC(c2ccco2)CC3=O)c(C)c1 (configuration not stated) | 5% | -26% | 4% | 0% | 50µM* | -6%
CCOC(=O)C1=C(C)NC(C)=C(C(=O)OC)[C@@H]1c1cccc([N+](=O)[O-])c1 | x | x | x | x | 1%[21.5 µM] | x
CC(OC(=O)CCN=C1NS(=O)(=O)c2ccccc21)C(=O)N(C)c1ccccc1 (configuration not stated) | -1% | -12% | 11% | -5% | 0% | 2%
O=c1cc(-c2ccc(F)cc2)nc(SCc2nc(-c3cccc(Cl)c3)no2)[nH]1 | u | -22% | 8%[57 µM] | -32% | -52%[59 µM] | x
CSc1ccc(CNC(=O)c2ccccc2NC(=O)c2nsc3ccccc23)cc1 | 1% | -8% | 4%[57 µM] | -11% | -20%[59 µM] | x
COc1cc(CNCc2ccncc2)cc(Br)c1OCc1ccccc1F | 0% | -31% | 64% | u | 19%[2.33 µM] | 4%
COc1ccc(N2CCN(C(=O)c3cnn(-c4ccc(OC)cc4)c3C3CCN(C(=O)OC(C)(C)C)CC3)CC2)cc1 | 13% | -36% | 15% | -12%[57.1 µM] | 14µM* | x
CCOc1ccc(C(=O)N2CCC(c3ccncc3)CC2)cc1 | -7% | 7% | 39% | -3% | -4%[59 µM] | x
COc1ccc(NC(=O)/C(C#N)=C/c2ccc(-c3ccc(Cl)c(C(=O)O)c3)o2)cc1 | 14% | u | 0% | 1% | x | 16%
COc1ccc(-c2nc3cnc(Oc4cccc(Cl)c4)nc3n(C[C@H]3CCCO3)c2=O)cc1 | x | x | x | x | 1%[0.501 µM] | x
CC(=O)N1CCN(c2ccc(NCc3cccc4ccccc34)cc2)CC1 | u | 22µM* | u | 32µM* | 8.9µM* | -26%
CC1CC(C)(C)NC(=S)N1CCC(=O)NCCc1ccc(Cl)cc1 (configuration not stated) | 5% | -15% | 13% | -4% | 50µM* | 21%
CCc1ccc2c(CN3CCN(Cc4ccccc4)CC3)cc(=O)oc2c1 | 9% | -30% | 10% | -19% | 71µM* | x
Cc1ccc(NC(=O)c2ccncc2)cc1S(=O)(=O)N(C)C | 9% | -6% | 33% | 11% | 50µM* | u
Cc1nc2ccccc2n1Cc1ccccc1 | -5% | -15% | 25% | 0% | x | 1%
O=C(O)/C=C\c1cn(-c2ccccc2)nc1-c1cc2ccccc2o1 | -15% | -21% | 9% | -37% | -30% | -6%
CCN(CC)c1ccc2nc3ccccc3[n+](CC)c2c1 | -18% | u | u | 40µM* | 14µM* | 20µM*
N#C/C(=N\Nc1ccc(Cl)cc1)C(=O)c1ccsc1 | 0% | u | u | 25µM* | x | -1%
Cc1cc(C)c2c(CC(=O)N(Cc3ccc(N(C)C)cc3)Cc3ccco3)coc2c1 | -9% | 13µM* | u | 10µM* | 11µM* | x
COc1ccc(Cl)cc1NC(=O)Cn1c(=O)n(-c2ccc(C)cc2)c(=O)c2ccc(C(=O)NCc3ccccc3Cl)cc21 | 2% | -16% | 15% | x | 4%[59 µM] | x
Cn1cc([N+](=O)[O-])c(C(=O)Nc2ccc3nc(-c4ccccc4)[nH]c3c2)n1 | 4% | -28% | 7% | -32% | u | 0%

Source: PubChem BioAssay (National Center for Advancing Translational Sciences (NCATS))
